# ± gives the standard deviation.
# Experiments:
# [1] = system: MILI (PIWIL2) piRISC loaded with L1MC piRNA (26 nt); assay: pre-steady-state target cleavage rate (min^-1); guide: L1MC piRNA 5'p-UAACUAAAUACUAUGCAAGCUGUAGG; higher = faster piRNA-guided slicing of the target
# Summary of the method: (§1)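 Cleave-'n-Seq used a transcribed, DNA-blocked target RNA library at 0.1 nM and active affinity-purified piRISC with one synthetic guide at 1 nM, with or without 500 nM GTSF1 partner protein, in HEPES–potassium acetate buffer at 33 °C for 0–8 or 0–960 min. Uncleaved targets were sequenced and normalised to depth and to weakly complementary targets, and three trials were pooled with k3 capped at 0.0001 min^-1. The pre-steady-state cleavage rate was estimated by a burst-and-steady-state fit.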
# [2] = system: EfPiwi piRISC loaded with L1MC piRNA (26 nt); assay: pre-steady-state target cleavage rate (min^-1); auxiliary factor: 500 nM Ephydatia muelleri Gtsf1; guide: L1MC piRNA 5'p-UAACUAAAUACUAUGCAAGCUGUAGG; MIWI and MILI are mouse PIWI proteins and EfPiwi is from a freshwater sponge; tags in brackets are library labels; higher = faster piRNA-guided slicing of the target
# Summary of the method: as §1
# [3] = auxiliary factor: 500 nM mouse GTSF1
# [4] = auxiliary factor: none (no GTSF1)
Sequence,"pre-steady-state target cleavage rate [1, 3]","pre-steady-state target cleavage rate [1, 4]",pre-steady-state target cleavage rate [2]
UCCUGGAUGUGCUAGCAAAGUAUUUAGUUA,0.0105 ± 0.0034,0.00469 ± 0.0015,
UCCUGGAUGAGGUUGCAUAGUAUUAAGUUA,0.0422 ± 0.018,0.00493 ± 0.0031,
UCCUGGAUCAGCUUCCUUAGUAUUUAGUUA,0.122 ± 0.018,0.00478 ± 0.0016,
UCCUGGAACAGCUUGCAUAGUAUUAAGUUA,0.212 ± 0.024,0.00457 ± 0.0019,
UCCUGGAUGUCCUUGCUUAGUAUUUUGUUA,0.0587 ± 0.018,0.00384 ± 0.003,
UCCUGGAUGUGCGUGCAUAGUAUUUAGUUA,0.107 ± 0.012,0.0107 ± 0.0032,0.00405 ± 0.0027
UCCUGGAUCAGCUUGCUUAGUAUUAAGUUA,0.129 ± 0.016,0.00516 ± 0.0021,0.00376 ± 0.0025
UCCUGGAUGAGCUUGCAUAGUAUUUAGGUUA,0.195 ± 0.028,0.0044 ± 0.0031,0.0031 ± 0.002
UCCUGGAUCAGCUUGCAUAGUAUUUAGAUUA,0.0478 ± 0.011,0.00315 ± 0.0026,0.00483 ± 0.0016
UCCUGCUACAGCAUGCAAAGUAUUUAGUUA,0.163 ± 0.015,0.00807 ± 0.0029,0.00845 ± 0.0025
UCCUGGAACAGCUUGCAUAGUAUUUAGUGA,0.229 ± 0.027,0.00433 ± 0.0025,0.00437 ± 0.002
UCCUGGUACAGCUUGCAUAGUGUUUAGUUA,0.162 ± 0.026,0.00946 ± 0.0035,0.00794 ± 0.0028
UCCUCCUACAGCUUCGAUAGUAUUUAGUUA,0.26 ± 0.017,0.00534 ± 0.0022,0.0137 ± 0.0042
UCCUGGAUGUCCUUUGCAUAGUAUUUAGUUA,0.0866 ± 0.015,0.0072 ± 0.0024,0.00785 ± 0.0043
UCCUGCUACAGCUAGGAUAGUAUUUAGUUA,0.259 ± 0.015,0.00677 ± 0.0024,0.011 ± 0.0037
UCCUGGAUCAGCUUGCAAAGUAUUUAGAUA,0.126 ± 0.018,0.00353 ± 0.0024,0.00558 ± 0.0029
UCCUGGAACAGGUUGCAUAGUAUUUUGUUA,0.132 ± 0.018,0.00924 ± 0.0022,0.00366 ± 0.0015
UCCUGGUACAGCUUGCAAAGUAUUAAGUUA,0.0919 ± 0.018,0.00406 ± 0.0027,0.00292 ± 0.0026
UCCUGGAUCAGACUUGCAUAGUAUUUAGUUA,0.254 ± 0.015,0.00843 ± 0.0023,0.0293 ± 0.009
UCCUGGUACAGCUCUGCAUAGUAUUUAGUUA,0.243 ± 0.018,0.00792 ± 0.0029,0.0139 ± 0.0042
UCCUGGAUGUGCUUAGCAUAGUAUUUAGUUA,0.124 ± 0.015,0.00625 ± 0.0028,0.00497 ± 0.0028
UCCUGGUACAGCUUGCAUAGUAUUUAGUCA,0.159 ± 0.032,0.00633 ± 0.0029,0.00545 ± 0.0021
UCCUGCUCCAGCUUGCAUAGUAUUUAGUUA,0.256 ± 0.017,0.00969 ± 0.0026,0.0877 ± 0.024
UCCUCCUACAGCUUGCAUACUAUUUAGUUA,0.088 ± 0.013,0.00383 ± 0.0021,0.00904 ± 0.0032
UCCUGAUACAGCUUGCAUAGUAUUUAGUUA,0.269 ± 0.02,0.00917 ± 0.0027,0.0427 ± 0.014
UCCUCCUACACCUUGCAUAGUAAUUAGUUA,0.196 ± 0.031,0.00304 ± 0.0027,0.0071 ± 0.0031

Sequence,"pre-steady-state target cleavage rate [1, 3]","pre-steady-state target cleavage rate [1, 4]",pre-steady-state target cleavage rate [2]
UCCUGGUACAGCUUUCAUAGUAUUUAGUUA,0.22 ± 0.042,0.0103 ± 0.0032,0.00404 ± 0.0023
UCCUCCUAGUGCUUGCAUAGUAUUUAGUUA,0.164 ± 0.018,0.00418 ± 0.0018,0.00928 ± 0.0031
UCCUGGAUCAGCUUGCAUAGAAUUUAGUUA,0.0368 ± 0.0086,0.00356 ± 0.002,0.00327 ± 0.0015
UCCUGGAUCAGCUUACAUAGUAUUUAGUUA,0.249 ± 0.014,0.00805 ± 0.0023,0.175 ± 0.039
UCCUGCUAGAGCUUGCAUUGUAUUUAGUUA,0.219 ± 0.018,0.0097 ± 0.0023,0.00751 ± 0.0022
UCCUGGAUGUCCUUGCAUUGUAAUUAGUUA,0.014 ± 0.0069,0.00354 ± 0.0025,
UCCUGCUACAGGAUGCAUAGUAUUUAGUAA,0.301 ± 0.044,0.00446 ± 0.0019,
UCCUGGAUGUCCUUGCAUAGUAUUUAGUUA [g2:g19:cont:t1A],0.119 ± 0.018,0.00813 ± 0.0021,0.00824 ± 0.003
UCCUCCUUCAGCUUGCAUAGUAUUUAGAUA,0.157 ± 0.022,0.00242 ± 0.0024,0.00476 ± 0.0027
UCCUGCUACAGCUUGCAUACUAUUUAGUUA,0.0775 ± 0.012,0.0046 ± 0.0019,0.00755 ± 0.0026
UCCUCCUACAGCUAGCAAAGUAUUUAGUUA,0.138 ± 0.014,0.00428 ± 0.0022,0.0276 ± 0.0094
UCCUGGAACAGCUUGGAUAGUAUAUAGUUA,0.215 ± 0.027,0.00403 ± 0.0027,0.00939 ± 0.0043
UCCUCCUACAGCUUCGCAUAGUAUUUAGUUA,0.282 ± 0.015,0.00644 ± 0.0025,0.121 ± 0.032
UCCUCCUACUGCUAGCAUAGUAUUUAGUUA,0.232 ± 0.015,0.006 ± 0.0021,0.0131 ± 0.004
UCCUGGAACUGCUUGGAUAGUAUUUAGUUA,0.222 ± 0.013,0.0109 ± 0.0023,0.0527 ± 0.014
UCCUGGAUGAGCUAGCAUACUAUUUAGUUA,0.0848 ± 0.017,0.00398 ± 0.0027,0.00286 ± 0.002
UCCUCCUACAGCUCUGCAUAGUAUUUAGUUA,0.276 ± 0.014,0.00692 ± 0.0018,0.0445 ± 0.014
UCCUGGUACAGCUUGCAAUAGUAUUUAGUUA,0.0322 ± 0.0093,0.00408 ± 0.0024,0.00587 ± 0.0028
UCCUCCUACAGGAUGCAUAGUAUUUAGUAA,0.23 ± 0.017,0.00422 ± 0.0022,0.0119 ± 0.0048
UCCUGGUACACUUGCAUAGUAUUUAGUUA,0.188 ± 0.024,0.00665 ± 0.0026,0.00407 ± 0.0024
UCCUGGUACAGCCUGCAUAGUAUUUAGUUA,0.186 ± 0.024,0.0143 ± 0.004,0.00984 ± 0.0036
UCCUGGAUGAGCUUGCCUAGUAUUUAGUUA,0.194 ± 0.014,0.00475 ± 0.0027,0.00623 ± 0.0037
UCCUGGAUCAGCUUGCAUAGUAUUUAGAUA,0.114 ± 0.013,0.00393 ± 0.0016,0.00499 ± 0.0022
UCCUGGAUGAACUUGCAUAGUAUUUAGUUA,0.128 ± 0.013,0.00751 ± 0.0026,0.0179 ± 0.0064
UCCUGGAUCAGCUUGCAUAGUAUUUAUUUA,0.0819 ± 0.017,0.00658 ± 0.0024,0.00293 ± 0.0028
UCCUGGAACAGCUUGCAUAGUAGUUAGUUA,0.138 ± 0.018,0.00378 ± 0.0026,0.00926 ± 0.0027

# From the supplement of paper PMC10338343
